Values joined by “and” are separate entries in the source; they are usually repeats but may differ in a detail not shown here. Identical values can stand only once. In all, about 5,500 compounds went through this assay and about 2,000 (36%) were called active. Roughly 18% stayed inconclusive and do not appear here. No stated cut-off is given here; in the data, active means normalized growth mostly below about 0.91 (no sharp cut-off); inconclusive means no clear call, values can overlap the other calls; inactive means mostly above about 0.92. Some of the results follow.
Assay: chemical genetic growth profiling, strain panel (AID 1159580);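 further: tested at 20 µM; growth read once vehicle control cultures reached saturation at 30 °C; 1 = growth at the plate median or of vehicle wells; lower values mean less growth of the strain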
Settings: S. cerevisiae deletion strains, growth OD

Measured: normalized growth

O=C(O)CN(CCN(CC(=O)O)CC(=O)O)CC(=O)O
active: locus YDL101C, strain DUN1, hits give low values 0.889 | locus YDL185W, strain tfp1, hits give low values 0.282 | locus YDL192W, strain arf1, hits give low values 0.826 | locus YDR318W, strain mcm21, hits give low values 0.817 | locus YDR502C, strain sam2, hits give low values 0.769 | locus YGL086W, strain mad1, hits give low values 0.79 | locus YGL248W, strain PDE1, hits give low values 0.826 | locus YGR078C, strain PAC10, hits give low values 0.82 | locus YGR135W, strain pre9, hits give low values 0.819 | locus YGR229C, strain SMI1, hits give low values 0.774 | locus YHR129C, strain ARP1, hits give low values 0.87 | locus YHR200W, strain rpn10, hits give low values 0.893 | locus YIL073C, strain SPO22, hits give low values 1.99 [resistant] | locus YJL187C, strain SWE1 (second series), hits give low values 0.861 | locus YKR001C, strain vps1, hits give low values 0.769 | locus YLR058C, strain SHM2, hits give low values 0.863 | locus YLR268W, strain sec22, hits give low values 0.801 | locus YLR418C, strain cdc73, hits give low values 0.764 | locus YMR223W, strain ubp8, hits give low values 0.793 | locus YNL067W, strain RPL9B, hits give low values 0.813 | locus YNL153C, strain GIM3, hits give low values 0.834 | locus YNL233W, strain BNI4, hits give low values 0.847 | locus YOR136W, strain idh2, hits give low values 0.909 | locus YOR184W, strain ser1, hits give low values 0.699 | locus YPR167C, strain met16, hits give low values 0.902 | strain wtn01, hits give low values 0.816
inactive: locus YBR021W, strain FUR4, hits give low values 1.04 | locus YBR229C, strain ROT2, hits give low values 0.995 | locus YCL029C, strain bik1, hits give low values 0.958 | locus YDL035C, strain GPR1, hits give low values 0.869 | locus YDL074C, strain BRE1, hits give low values 0.885 | locus YDR101C, strain arx1, hits give low values 0.989 | locus YDR162C, strain NBP2, hits give low values 0.918 | locus YDR388W, hits give low values 1.02 | locus YEL061C, strain CIN8, hits give low values 0.934 | locus YER110C, hits give low values 0.938 | locus YER155C, strain BEM2, hits give low values 1.01 | locus YER167W, strain BCK2, hits give low values 0.936 | locus YGL078C, strain dbp3, hits give low values 0.985 | locus YGR252W, strain gcn5, hits give low values 0.994 | locus YHR030C, strain SLT2, hits give low values 0.97 and 0.976 | locus YHR079C, strain IRE1 (second series), hits give low values 0.991 | locus YHR079C, strain IRE1, hits give low values 0.934 | locus YHR094C, strain hxt1, hits give low values 0.994 | locus YIL066C, strain RNR3, hits give low values 0.925 | locus YIL125W, strain kgd1, hits give low values 1.01 | locus YIR030C, strain dcg1, hits give low values 0.96 | locus YJL095W, strain BCK1, hits give low values 0.849 and 0.971 | locus YJL134W, strain LCB3, hits give low values 0.972 | locus YJL168C, strain set2, hits give low values 0.989 | locus YJR043C, strain POL32, hits give low values 0.891 | locus YJR066W, strain TOR1, hits give low values 0.888 | locus YKL009W, strain mrt4, hits give low values 0.97 | locus YKL068W, hits give low values 0.996 | locus YKL085W, strain MDH1 (second series), hits give low values 1.03 | locus YKL085W, strain MDH1, hits give low values 1.03 | locus YKL190W, strain CNB1, hits give low values 0.94 | locus YLR039C, strain RIC1, hits give low values 0.914 | locus YLR102C, strain apc9, hits give low values 0.995 | locus YLR113W, strain HOG1, hits give low values 1.09 | locus YLR262C, strain YPT6, hits give low values 0.827 | locus YLR330W, strain CHS5, hits give low values 0.944 | locus YLR342W, strain FKS1 (second series), hits give low values 0.871 | locus YLR371W, strain rom2, hits give low values 0.984 | locus YML016C, strain PPZ1, hits give low values 0.934 | locus YML032C, strain rad52, hits give low values 0.937 | locus YML124C, strain tub3, hits give low values 0.979 | locus YMR078C, strain ctf18, hits give low values 0.99 | locus YMR307W, strain GAS1, hits give low values 0.928 | locus YNL183C, strain NPR1, hits give low values 0.973 | locus YNL250W, strain rad50, hits give low values 1.01 | locus YNL271C, strain bni1, hits give low values 0.982 | locus YNL298W, strain CLA4, hits give low values 0.99 | locus YNL307C, strain MCK1, hits give low values 0.991 | locus YNR052C, strain pop2, hits give low values 0.953 | locus YOL006C, strain TOP1, hits give low values 1.23 | locus YOL012C, strain htz1 0.486 | locus YOL147C, strain pex11, hits give low values 0.983 | locus YOR061W, strain CKA2, hits give low values 0.913 | locus YOR069W, strain VPS5, hits give low values 0.947 | locus YOR144C, strain elg1, hits give low values 0.976 | locus YOR231W, strain MKK1, hits give low values 0.92 | locus YOR316C, strain cot1, hits give low values 0.979 | locus YPL256C, strain CLN2, hits give low values 1.07 | locus YPR119W, strain clb2, hits give low values 0.992 | locus YPR141C, strain kar3, hits give low values 0.992 | locus YPR163C, strain tif3, hits give low values 0.99
